Mtb FBA inh: Mtb fructose-bisphosphate aldolase inhibition. AID 588726. P9WQA3. purified M. tuberculosis FBA, fluorescence read-out. inhibition, % at 1 µM. hit rate 2.3% among 360,000; in the data active = inhibition above about 27%;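 also: 0% = vehicle and 100% = reference inhibitor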
Target sequence (P9WQA3 whole entry, looked up): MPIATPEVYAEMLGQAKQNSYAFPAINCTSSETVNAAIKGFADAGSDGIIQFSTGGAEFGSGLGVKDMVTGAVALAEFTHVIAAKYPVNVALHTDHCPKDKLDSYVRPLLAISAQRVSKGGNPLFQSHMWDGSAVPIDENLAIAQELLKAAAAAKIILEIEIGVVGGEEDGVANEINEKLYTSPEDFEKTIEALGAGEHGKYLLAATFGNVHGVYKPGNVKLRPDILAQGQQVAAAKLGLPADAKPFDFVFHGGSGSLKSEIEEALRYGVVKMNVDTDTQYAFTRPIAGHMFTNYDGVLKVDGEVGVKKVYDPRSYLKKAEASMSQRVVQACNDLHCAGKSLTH
CCHF vOTU inh: CCHFV vOTU protease inhibition; hit rate 0.55% among 370,000; Pep-AMC fluorescence; AID 651958; inhibition, % at 11.5 µM; also: 0% = vehicle wells with enzyme and 100% = no enzyme wells
RecA splice inh: blocks M. tuberculosis RecA intein splicing. P9WHJ3. cell-free RecA intein splicing, fluorescence. inhibition, % (no concentration beside the values). hit rate 0.75% among 290,000. AID 2221; in the data active = inhibition above about 30%;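 also: 0% = vehicle wells and 100% = reference inhibitor control wells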
Mtb bLac sens: beta-lactam sensitization of Mtb H37Rv; M. tuberculosis H37Rv growth with meropenem, percent inhibition; inhibition, % at 25 µM; hit rate 0.27% among 330,000; call rule not given here;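 also: growth measured after seven days incubation then overnight dye step; 0% = bacteria only wells and 100% = bacteria with antibiotic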
GDH-TPI inh: inhibits GDH-TPI coupling enzymes, artifact for Mtb FBA screen | GDH-TPI coupled enzyme counterscreen, NADH absorbance | inhibition, % at 4.8 µM | hit rate 1.2% among 360,000 | AID 588335;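 also: 0% = DMSO wells and 100% = wells lacking the enzyme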
Numbers without * were called inactive; u = inconclusive; x = no result shown; + = active, no number. A selection: hits, their analogues and other compounds. The true share with any hit is near 4.2%. Rule as the data show it, unless noted: active = inhibition above about 30%; inactive = the rest.

SMILES	Mtb FBA inh	CCHF vOTU inh	RecA splice inh	Mtb bLac sens	GDH-TPI inh
Cc1c(N2C(=O)CS/C2=N\N=C\c2ccccc2O)c(=O)n(-c2ccccc2)n1C	-1	-6	-6	-3	32*
CC/C(=N\NC(=O)c1ccccc1Cl)c1c(O)n(C2CCCCC2)c(=O)[nH]c1=O	-3	16	-1	-1	34*
O=C(CC(=O)c1c(F)cccc1Cl)c1ccccc1O	10	-48	2	86	33*
Nc1nn(-c2ccccc2)nc1C(=O)OCc1ccccc1F	135*	x	-2	73	4
COCc1cc(N2CCN(C(=O)OC(C)(C)C)C[C@@H]2C)ccc1N1CCN(Cc2ccccc2)[C@@H](C)C1	x	15	x	x	x
CSc1nc(SCC(=O)NCc2ccco2)c2c3c(sc2n1)COC(C)(C)C3	18	-10	4	u	36*
C/C=C(\C)C(=O)OC1c2c(ccc3ccc(=O)oc23)OC(C)(C)C1OC(C)=O (configuration not stated)	9	-2	3	0	19
Cn1nc(C(C)(C)C)cc1C(=O)Sc1cccc(Br)c1	-1	-5	43*	-1	6
Cc1ccc(C(C[N+](=O)[O-])c2c(N)n(C)c(=O)n(C)c2=O)cc1 (configuration not stated)	6	-2	-3	98	7
O=C1c2ccccc2C(=O)N1c1ncccn1	2	4	-3	-13	17
COCCn1c(-c2ccc(SC)cc2)nc2c1c(=O)[nH]c(=O)n2CC(C)C	+	-15	-2	0	21
O=C(O)c1ccc(N/N=C/C=C/c2ccccc2[N+](=O)[O-])cc1	-7	7	-6	15	39*
CCCSc1nc2sc3c(c2c(=O)[nH]1)CCN(Cc1ccccc1)C3	86*	x	-15	5	8
COc1cc(OC)c2c(C)cc(=O)oc2c1	+	-188	0	27	21
O=C(Oc1ccc(-c2nnco2)cc1)c1ccco1	-1	4	47*	1	-7
O=C1C(Cl)=C(NCC2CCCO2)C(=O)N1c1ccccc1 (configuration not stated)	0	-3	33*	-2	-5
CC1(C)NC(=O)N(CC(O)COc2ccc(-c3ccc(C#N)cc3)cc2)C1=O (configuration not stated)	69*	-9	-1	-17	-1
C[C@H]1COc2c3ccc(I)cc3nn21	x	4	x	x	x
CCCn1c(-c2ccccc2)nc2c(=O)n(C)c(=O)[nH]c21	+	-28	0	-11	9
CCOC(=O)C(C)N1N=C(/C=C/c2ccc(OC)cc2)CCC1=O (configuration not stated)	1	24	1	1	42*
CCn1c(=S)sc2c(=O)n(-c3ccccc3)c(SCC(=O)NCc3ccco3)nc21	0	0	-4	x	38*
COc1ccc(COc2ccc3ccc(=O)oc3c2)cc1	6	3	-2	9	11
CCOC(=O)CCc1c(C)nc2c(c(C)nn2-c2ccc(C)cc2)c1C	8	-9	0	6	0
CCc1cc(=O)oc2c(CN3CCN(C)CC3)c(O)c(Cl)cc12	+	-327	-121	u	44*
COc1ccccc1C(=O)NC1CCCCN(Cc2ccccc2C)C1=O (configuration not stated)	x	5	x	x	x
SMILES	Mtb FBA inh	CCHF vOTU inh	RecA splice inh	Mtb bLac sens	GDH-TPI inh
N#C/C(=C\c1ccc[nH]1)C(=O)NCC1CCCO1 (configuration not stated)	1	13	0	7	35*
COc1ccc(OC)c(CN2CCN(Cc3cc(=O)oc4cc(O)ccc34)CC2)c1	115*	-198	-172	25	11
N#C/C(=C\c1ccco1)C(=O)NCC1CCCO1 (configuration not stated)	0	36*	3	-3	46*
COc1ccc(S(=O)(=O)Nc2nc3c(s2)C(=O)CC(C)(C)C3)cc1	0	2	1	-5	19
CCN(C(=O)[C@@H](C)[C@@H](O)c1ccc(C(C)=O)cc1)c1ccccc1	x	1	x	x	x
Oc1ccccc1C=NNC(=S)NN=Cc1ccccc1O	-2	7	x	x	45*
Clc1ccc(-c2cnn3c(-c4ccncc4)ccnc23)cc1	-8	4	x	49	-3
CCOC(=O)c1c(C)[nH]c(C(=O)OCC(=O)Nc2sc(C(=O)N(C)C)c(C)c2C(=O)OCC)c1C	-2	13	-1	0	0
Cc1cc2oc3cc(NCCC4CCCN4C)ccc3c(=O)c2cc1C (configuration not stated)	+	-219	-266	34	23
CCOC(=O)N1CCN(c2ccc([N+](=O)[O-])cc2F)CC1C (configuration not stated)	0	10	5	2	10
CC(C)(C)c1nnc(N/N=C/c2cc(Br)ccc2O)n(N)c1=O	-1	2	12	5	33*
CCOC(=O)[C@]12CCCC3=C1N(CCC3)C(=O)[C@@H](CC(=O)NCCCCc1ccccc1)C2	x	5	x	x	x
COc1cc(/C=C(\C#N)c2nc3ccc(C)cc3[nH]2)c([N+](=O)[O-])cc1OC	3	12	1	62	33*
COc1ccc2c(ccc[n+]2CC(=O)c2ccc(C)cc2)c1	31*	-3	-4	8	3
Cc1cccc(Nc2ccccc2C(=O)O)c1C	-3	6	-1	-5	4
CCN(CC)Cc1c(O)c(Cl)cc2c3c(c(=O)oc12)CCCC3	+	-211	-171	2	15
Cc1cccc(CN2CCN(C3CN(Cc4cn(Cc5ccc(C(F)(F)F)cc5)nn4)S(=O)(=O)C3)CC2)c1 (configuration not stated)	x	-1	x	x	x
CCCCn1c(=N)c(S(=O)(=O)c2ccc(Br)cc2)cc2c(=O)n3cccc(C)c3nc21	1	4	1	-2	10
CC(C)[C@H](NC(N)=O)C(=O)Nc1ccc(Oc2ccccc2)cc1	0	15	1	-3	3
O=C(NCCN1C(=O)S/C(=C/c2cccnc2)C1=O)c1cccs1	0	3	x	-3	32*
Cn1c(=NN=Cc2ccccc2OCCO)sc2ccccc21	3	24	x	x	32*
CCN(C(=O)COC(=O)c1ccc(Sc2ncn[nH]2)c([N+](=O)[O-])c1)c1ccccc1C	x	0	x	x	x
CCOc1cc(/C=N/N=C2/NC(=O)C(CC(=O)O)S2)ccc1OS(=O)(=O)c1ccc(C)cc1 (configuration not stated)	-2	23	4	x	13
COc1ccc(C(=O)/C=C/NCc2ccc(C)cc2)cc1	0	12	2	-3	44*

Screening results deposited in PubChem BioAssay by several laboratories.
